Unmarked numbers belong to inactive results. Inconclusive results are not listed. Active and inactive are the calls of the source. Unless noted, calls come from the whole dose curve.

Results on 16 compounds are retold here after PubChem BioAssay (NCATS).

The nature of assay [1]: Validation screen for inhibitors of Lassa infection (AID 463096). Note: % is set by controls: 0 for no effect and ±100 for the full control effect.
Assay [2] is described as follows: qHTS for Inhibitors of the Functional Ribonucleoprotein Complex (vRNP) of Lassa (LASV) Arenavirus: LASV Primary Screen - GLuc reporter signal (AID 1347082; calls by dose curve; tested in HEK293 reporter line; note: series mostly up to about 57 µM; % is set by controls: 0 for no effect and ±100 for the full control effect; nearly all actives have a fitted effect of over 60% in size). (qHTS replaces the single test concentration by a dilution series.)
A short description of assay [3]: qHTS for Inhibitors of the Functional Ribonucleoprotein Complex (vRNP) of Lassa (LASV) Arenavirus: Viability assay - alamar blue signal for LASV Primary Screen (AID 1347083; calls by dose curve; tested in HEK293 reporter line; note: series mostly up to about 57 µM; % is set by controls: 0 for no effect and ±100 for the full control effect; nearly all actives have a fitted effect of over 80% in size).
A short description of assay [4]: qHTS for Inhibitors of the Functional Ribonucleoprotein Complex (vRNP) of Lymphocytic Choriomeningitis Arenaviruses (LCMV): Viability assay - alamar blue signal for LCMV Primary Screen (AID 1347085; calls by dose curve; tested in HEK293 reporter line; note: series mostly up to about 57 µM; % is set by controls: 0 for no effect and ±100 for the full control effect; nearly all actives have a fitted effect of over 80% in size).
Assay [5] deals with Nucleoprotein (Lymphocytic choriomeningitis virus (strain Armstrong)) (UniProt P09992). Kind of assay: qHTS for Inhibitors of the Functional Ribonucleoprotein Complex (vRNP) of Lymphocytic Choriomeningitis Arenaviruses (LCMV): LCMV Primary Screen - GLuc reporter signal (AID 1347086). Note: series mostly up to about 57 µM; % is set by controls: 0 for no effect and ±100 for the full control effect; nearly all actives have a fitted effect of over 70% in size.
Chain of Nucleoprotein (Lymphocytic choriomeningitis virus (strain Armstrong)) (P09992 whole entry, looked up): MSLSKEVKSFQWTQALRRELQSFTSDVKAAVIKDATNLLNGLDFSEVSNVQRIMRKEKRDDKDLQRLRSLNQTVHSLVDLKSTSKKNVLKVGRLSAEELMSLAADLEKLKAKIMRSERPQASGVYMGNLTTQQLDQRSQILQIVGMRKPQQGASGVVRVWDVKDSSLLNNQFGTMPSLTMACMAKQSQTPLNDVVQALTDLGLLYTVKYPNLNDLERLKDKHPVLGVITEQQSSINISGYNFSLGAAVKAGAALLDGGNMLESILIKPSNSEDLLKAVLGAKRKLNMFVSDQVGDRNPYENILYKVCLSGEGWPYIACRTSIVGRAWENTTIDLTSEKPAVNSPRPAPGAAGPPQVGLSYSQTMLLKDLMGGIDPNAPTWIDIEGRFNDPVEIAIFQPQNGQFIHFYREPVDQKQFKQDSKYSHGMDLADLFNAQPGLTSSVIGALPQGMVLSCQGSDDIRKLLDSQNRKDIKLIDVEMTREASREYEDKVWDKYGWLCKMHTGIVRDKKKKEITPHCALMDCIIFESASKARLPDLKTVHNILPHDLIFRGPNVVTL
The nature of assay [6]: Inducers of the Endoplasmic Reticulum Stress Response (ERSR) in human glioma: Validation (AID 504836; active = well fitted curve in the direction sought with a large enough effect; an effect the other way counts as inactive or inconclusive; note: 0% is about no effect). A digest of the protocol:
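Stably transfected U87-MG glioma cells carrying a GRP78-based luciferase sensor; 16 h compound incubation. Luminescence end-point read 10 min after Bright-Glo addition at room temperature.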

The target of assay [7] is Tyrosyl-DNA phosphodiesterase 1 (Homo sapiens) (UniProt Q9NUW8). The assay is described as follows: Confirmation Assay for Inhibitors of Tyrosyl-DNA Phosphodiesterase (TDP1) (AID 489007; active = well fitted curve in the direction sought with a large enough effect; an effect the other way counts as inactive or inconclusive; note: potency is the fitted concentration of half-maximal effect; nearly all actives have a fitted effect of over 40% in size). The following applies: recombinant human TDP1 enzymatic activity, dose-response. A digest of the protocol: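 Recombinant E. coli-expressed Tdp1 (1 nM final) was preincubated with compounds 15 min at room temperature, then reacted 5 min with 15 nM 5'-biotin/3'-phosphotyrosine-FITC DNA substrate; cleavage read as loss of AlphaScreen signal (10 ug/ml beads, 10 min).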
Chain of Tyrosyl-DNA phosphodiesterase 1 (Homo sapiens) (Q9NUW8 whole entry, looked up): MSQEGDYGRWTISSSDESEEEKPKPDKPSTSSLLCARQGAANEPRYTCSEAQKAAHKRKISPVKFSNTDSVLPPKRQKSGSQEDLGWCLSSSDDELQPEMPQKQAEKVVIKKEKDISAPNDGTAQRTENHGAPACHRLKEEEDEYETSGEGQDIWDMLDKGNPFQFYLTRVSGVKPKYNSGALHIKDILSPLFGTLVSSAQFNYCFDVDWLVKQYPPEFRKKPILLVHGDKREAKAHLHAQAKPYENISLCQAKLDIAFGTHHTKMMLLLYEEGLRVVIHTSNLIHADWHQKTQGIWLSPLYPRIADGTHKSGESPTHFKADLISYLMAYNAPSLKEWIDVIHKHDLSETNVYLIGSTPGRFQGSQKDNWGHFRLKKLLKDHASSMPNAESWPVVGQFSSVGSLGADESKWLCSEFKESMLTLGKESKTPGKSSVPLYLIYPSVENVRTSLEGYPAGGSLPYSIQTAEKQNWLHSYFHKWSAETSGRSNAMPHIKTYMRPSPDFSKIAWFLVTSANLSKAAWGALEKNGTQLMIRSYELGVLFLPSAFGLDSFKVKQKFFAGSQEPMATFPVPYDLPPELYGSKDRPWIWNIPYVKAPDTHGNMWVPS

The nature of assay [8]: Validation screen for small molecules that induce genotoxicity in human embryonic kidney (HEK293T) cells expressing luciferase-tagged ELG1 (AID 493106; active = well fitted curve in the direction sought with a large enough effect; an effect the other way counts as inactive or inconclusive; note: 0% is about no effect). A digest of the protocol:
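HEK293T cells expressing luciferase-tagged ELG1 were exposed to compound or DMSO vehicle for 16 hr at 37 °C, 5% CO2. Genotoxic stress raises ELG1 levels, so increased luciferase signal after ONE-Glo addition and 30 min at room temperature marks hits.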

In assay [9] the target is M-phase phosphoprotein 8 (Homo sapiens) (UniProt Q99549). The assay is described as follows: qHTS Validation Assay for Inhibitors for MPP8 Chromodomain Interactions with Methylated Histone Tails (AID 488949; active = well fitted curve in the direction sought with a large enough effect; an effect the other way counts as inactive or inconclusive;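 note: AlphaScreen signal from MPP8 chromodomain bound to biotinylated H3K9me3 peptide; top concentration of the series differs between compounds; % is set by controls: 0 for no effect and ±100 for the full control effect; nearly all actives have a fitted effect of over 55% in size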). Put shortly: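 AlphaScreen read-out: streptavidin donor and nickel chelate acceptor beads (final 10 ug/mL), 30 min in the dark at RT. Complex of 50 nM MPP8 and 50 nM b-H3(1-18)K9me3 peptide had been exposed to compounds for 30 min beforehand.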
Chain of M-phase phosphoprotein 8 (Homo sapiens) (Q99549 whole entry, looked up): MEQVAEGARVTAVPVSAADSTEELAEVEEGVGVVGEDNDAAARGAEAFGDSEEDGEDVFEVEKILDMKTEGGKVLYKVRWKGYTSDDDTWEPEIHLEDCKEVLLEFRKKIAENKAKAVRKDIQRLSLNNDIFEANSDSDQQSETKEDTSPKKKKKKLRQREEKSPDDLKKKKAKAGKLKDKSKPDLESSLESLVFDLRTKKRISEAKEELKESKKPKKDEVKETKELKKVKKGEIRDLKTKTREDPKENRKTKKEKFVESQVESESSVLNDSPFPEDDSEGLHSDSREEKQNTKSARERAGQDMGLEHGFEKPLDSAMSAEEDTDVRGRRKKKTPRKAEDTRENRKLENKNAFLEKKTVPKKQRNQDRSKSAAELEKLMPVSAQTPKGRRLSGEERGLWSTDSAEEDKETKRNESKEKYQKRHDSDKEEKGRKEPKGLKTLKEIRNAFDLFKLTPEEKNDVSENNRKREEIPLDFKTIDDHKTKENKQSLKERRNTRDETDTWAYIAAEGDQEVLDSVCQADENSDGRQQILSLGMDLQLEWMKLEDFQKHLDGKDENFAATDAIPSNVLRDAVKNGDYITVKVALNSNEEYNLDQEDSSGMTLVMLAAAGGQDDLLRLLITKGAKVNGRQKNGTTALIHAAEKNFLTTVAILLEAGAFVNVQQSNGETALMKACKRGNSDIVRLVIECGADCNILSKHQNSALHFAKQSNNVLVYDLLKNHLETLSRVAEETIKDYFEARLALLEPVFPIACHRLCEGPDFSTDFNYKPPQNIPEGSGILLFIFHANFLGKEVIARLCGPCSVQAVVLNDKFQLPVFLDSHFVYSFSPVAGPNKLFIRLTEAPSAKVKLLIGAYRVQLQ

Assay [10] concerns the target Ubiquitin carboxyl-terminal hydrolase 1 (Homo sapiens) (UniProt O94782). The assay is described as follows: Inhibitors of USP1/UAF1: Pilot qHTS (AID 504865; active = well fitted curve in the direction sought with a large enough effect; an effect the other way counts as inactive or inconclusive;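 note: rhodamine fluorescence freed from ubiquitin-rhodamine substrate followed over time; top concentration of the series differs between compounds; % is set by controls: 0 for no effect and ±100 for the full control effect; nearly all actives have a fitted effect of over 35% in size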). A digest of the protocol: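 1nM USP1/UAF1 + cpd, 15 min RT; start w/ Ub-Rho 150nM final; kinetic FL 480/540 nm, 6 reads q60 s. Buffer 50mM HEPES pH 7.8, 0.5mM EDTA, 1mM TCEP, 0.01% Tween-20, 0.1 mg/ml BSA.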
The target of assay [11] is Arylsulfatase A (Homo sapiens) (UniProt P15289). Kind of assay: qHTS screen for enhancers of Arylsulfatase A (ASA1): LOPAC Validation Assay (AID 720538; active = well fitted curve in the direction sought with a large enough effect; an effect the other way counts as inactive or inconclusive; note: 0% is about no effect). A digest of the protocol: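 Read-out: fluorescence at Ex=525/Em=598 nm after 1N NaOH final stop. Patient fibroblasts carrying ASA-I179S had 48h compound exposure, then 14h room-temperature pNCS hydrolysis (0.5mM final) in lysis buffer. Signal increase = enhanced activity.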
Chain of Arylsulfatase A (Homo sapiens) (P15289 whole entry, looked up): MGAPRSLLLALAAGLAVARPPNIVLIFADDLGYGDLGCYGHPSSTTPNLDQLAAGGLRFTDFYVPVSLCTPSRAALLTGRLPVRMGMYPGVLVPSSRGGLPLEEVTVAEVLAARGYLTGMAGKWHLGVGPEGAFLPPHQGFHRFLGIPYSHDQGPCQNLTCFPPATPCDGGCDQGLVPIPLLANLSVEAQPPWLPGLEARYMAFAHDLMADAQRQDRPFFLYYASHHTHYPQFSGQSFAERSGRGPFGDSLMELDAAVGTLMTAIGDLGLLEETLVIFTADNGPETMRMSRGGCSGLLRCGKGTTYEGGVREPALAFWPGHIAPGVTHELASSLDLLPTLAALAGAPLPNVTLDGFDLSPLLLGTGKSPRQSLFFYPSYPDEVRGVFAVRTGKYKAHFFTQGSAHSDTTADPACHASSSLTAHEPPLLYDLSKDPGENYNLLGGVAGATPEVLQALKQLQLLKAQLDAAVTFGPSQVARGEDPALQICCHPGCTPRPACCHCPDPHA

Assay [12] in a line: qHTS Assay for Identifying Gametocytocidal Compounds (AID 743244; active = well fitted curve in the direction sought with a large enough effect; an effect the other way counts as inactive or inconclusive;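 note: % is set by controls: 0 for no effect and ±100 for the full control effect; actives lower the fluorescent signal which means gametocytes are killed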). Particulars: P. falciparum 3D7 stage III-V gametocytes, alamarBlue, 72 h; max response: stronger effect = lower value. A digest of the protocol: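 A resazurin-based viability read-out was applied to mature P. falciparum gametocytes: 72 h compound treatment, then 24 h dye incubation, with falling fluorescence signalling gametocytocidal effect.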

Chain of Ubiquitin carboxyl-terminal hydrolase 1 (Homo sapiens) (O94782 whole entry, looked up): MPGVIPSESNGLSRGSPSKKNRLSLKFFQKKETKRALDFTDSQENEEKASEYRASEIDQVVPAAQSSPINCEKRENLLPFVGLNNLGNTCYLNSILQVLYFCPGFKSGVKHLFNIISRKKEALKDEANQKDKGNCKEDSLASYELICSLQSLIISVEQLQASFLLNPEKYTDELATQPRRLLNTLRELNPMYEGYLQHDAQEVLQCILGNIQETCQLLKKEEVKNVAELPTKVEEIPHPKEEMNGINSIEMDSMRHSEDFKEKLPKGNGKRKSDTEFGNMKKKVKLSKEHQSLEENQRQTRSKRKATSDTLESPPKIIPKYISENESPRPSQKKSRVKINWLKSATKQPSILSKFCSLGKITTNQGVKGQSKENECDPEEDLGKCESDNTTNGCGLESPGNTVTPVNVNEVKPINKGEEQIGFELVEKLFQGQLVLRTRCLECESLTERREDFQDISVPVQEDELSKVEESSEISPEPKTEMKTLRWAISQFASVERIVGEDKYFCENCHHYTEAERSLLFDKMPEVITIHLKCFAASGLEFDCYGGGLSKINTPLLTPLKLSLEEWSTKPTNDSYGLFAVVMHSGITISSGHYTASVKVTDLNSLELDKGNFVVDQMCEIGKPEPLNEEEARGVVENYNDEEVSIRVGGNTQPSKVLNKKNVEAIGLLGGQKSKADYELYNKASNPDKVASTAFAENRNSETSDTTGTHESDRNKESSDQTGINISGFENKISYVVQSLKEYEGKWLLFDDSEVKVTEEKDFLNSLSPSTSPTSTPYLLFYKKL

As to `CCNC(=O)[C@H]1O[C@@H](n2cnc3c(N)nc(NCCc4ccc(CCC(=O)O)cc4)nc32)[C@H](O)[C@H]1O`, the Potency result in assay [1], in [2], in assay [3], in assay [4] and in assay [5] was “inactive” throughout.

In the case of `CC(C)(C)NCC(O)COc1cccc2[nH]c(=O)[nH]c12` (stereo unspecified), the Potency entry in assay [1], in [2], in assay [3], in [4] and in [5] was “inactive” throughout. Besides, in [6], the compound was classed as inactive.

Take `COc1cccc(OC)c1OCCNCC1CSc2ccccc2O1` (stereo unspecified): the Potency result in assay [1], in [2], in assay [3], in assay [4] and in assay [5] was “inactive” each time. Moreover, the call in assay [6] was inactive.

Take `NC1C=CC=C(C(=O)O)C1` (stereo unspecified): the Potency result in assay [1], in assay [2], in [3], in assay [4] and in [5] was “inactive” each time. For the same compound, the Potency in assay [7] is 1.12 µM (active). Moreover, the call in [8] and in assay [6] was inactive.

In the case of `CC1CN(S(=O)(=O)c2cccc3cnccc23)CCN1` (stereo unspecified), the Potency result in assay [1], in assay [2], in assay [3], in assay [4] and in assay [5] was “inactive” in each case. Further, the call in assay [6] was inactive.

With `COC1(C2=NCCN2)COc2ccccc2O1` (stereo unspecified), the Potency result in [1], in assay [2], in assay [3], in [4] and in [5] was “inactive” in each case. The call in assay [6] was inactive.

On to `Cn1c(=O)c2c(nc(/C=C/c3cccc(Cl)c3)n2C)n(C)c1=O`, for which the Potency result in assay [1], in assay [2], in [3], in assay [4] and in [5] was “inactive” each time. The outcome in [6] was inactive.

Regarding `CCCCCCCCCC(=O)NC(CN1CCOCC1)[C@H](O)c1ccccc1` (stereo partly specified), the Potency entry in assay [1], in assay [2], in assay [3], in assay [4] and in [5] was “inactive” each time. In assay [6], the outcome was inactive.

As for `O=C(O)CNC(=O)C(CS)Cc1ccccc1` (stereo unspecified), the Potency entry in assay [1], in [9], in assay [10], in [11], in assay [2] and in assay [3] was “inactive” throughout. The Potency result in [4] and in assay [5] was “inactive” throughout. Also, the compound was called inactive in [6]. In addition, the max response in assay [12] is -3.2%.

On to `CCCCCC[C@@H]([C@@H](C)O)n1cnc2c(N)ncnc21`, for which the Potency entry in assay [1], in assay [2], in [3], in [4] and in [5] was “inactive” in each case. Moreover, the result in assay [6] was inactive.

Regarding `OCC1O[C@H](O)C(Cl)C(O)C1O` (stereo partly specified), the Potency result in assay [1], in assay [2], in assay [3], in [4] and in assay [5] was “inactive” throughout. Further, the compound was classed as inactive in assay [6].

Take `S=C(S)OC1CC2CC1C1CCCC21` (stereo unspecified): the Potency result in assay [1], in [2], in assay [3], in [4] and in [5] was “inactive” throughout. The result in [6] was inactive.

Consider `CCCCS(=N)(=O)CC[C@H](N)C(=O)O` (stereo partly specified), for which the Potency entry in assay [1], in assay [2], in assay [3], in assay [4] and in assay [5] was “inactive” each time. Moreover, in [6], the compound was classed as inactive.

Turning to `CC(C)C[C@H](NC(=O)C1OC1C(=O)O)C(=O)NCCCCN=C(N)N` (stereo partly specified), the Potency entry in assay [1], in assay [2], in assay [3], in [4] and in [5] was “inactive” each time. Moreover, the call in assay [6] was inactive.

Turning to `CCCCCCCCCCCCCCCC(=O)OC(CC(=O)O)C[N+](C)(C)C` (stereo unspecified), the Potency result in assay [1], in assay [2], in assay [3], in assay [4] and in assay [5] was “inactive” throughout. Also, the outcome in assay [6] was inactive.

Turning to `CC(N)(C(=O)O)c1ccc(C(=O)O)cc1` (stereo unspecified), the Potency entry in [1], in assay [2], in assay [3], in assay [4] and in assay [5] was “inactive” each time. The compound was called inactive in assay [6].
